These results are taken from PubChem BioAssay (NCATS).

For experiment [1], the system named is Zika virus NS2B-NS3 protease (linked construct). The experiment can be described thus: Primary screen NINDS Rhodamine qHTS for Zika virus inhibitors (AID 1347160). Also: nearly all actives have a fitted effect of over 55% in size. Also: potency is read from the fitted curve at half-maximal effect. The procedure, abridged: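 Rhodamine110-peptide cleavage (1.5 µM substrate) by 25 nM linked NS2B-NS3 enzyme at pH 8.0 (Tris, Tween 20), after 15 min RT preincubation with compounds; 15-min fluorescence change normalized to controls and Hill-fitted.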
Background: In qHTS, concentration-response curves come from the screen itself.

A short description of experiment [2]: HPAF-II Cancer Cell Toxicity qHTS against the NCATS CANVASS Library (AID 1347346). Also: series mostly up to about 38 µM; nearly all actives have a fitted effect of over 55% in size. In a few lines: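 1000 HPAF-II cells/well; 4 h pre-incubation; 11-pnt compound titration; 72 h, 37 degrees C/5% CO2; CellTiter-Glo, 15 min RT; luminescence read.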
The nature of experiment [3]: OV-SAHO Cancer Cell Toxicity qHTS against the NCATS CANVASS Library (AID 1347348). Also: series mostly up to about 38 µM; nearly all actives have a fitted effect of over 55% in size. In a few lines: (§1)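 Viability was assessed by adding CellTiter-Glo reagent to treated cultures and reading luminescence after 15min at room temperature. Treatment lasted 72 h at 37 degrees C/5% CO2, using an 11-point series on 1000 cells/well.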
A short description of experiment [4]: U-118MG Cancer Cell Toxicity qHTS against the NCATS CANVASS Library (AID 1347351). Also: series mostly up to about 38 µM. In a few lines:
as §1

Experiment [5] can be described thus: COV-362 Cancer Cell Toxicity qHTS against the NCATS CANVASS Library (AID 1347352). Also: series mostly up to about 38 µM. The procedure, abridged: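 1000 cells/well, 4 h pre-incubation 37 °C/5% CO2; 11-pnt titration; 72 h; CellTiter-Glo 15 min RT, luminescence.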
Experiment [6] in a line: HEK293 18hr Apoptosis Induction qHTS against the NCATS CANVASS Library (AID 1347357). In a few lines: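 HEK293 cells (500 per well, DMEM with 10% FBS) were treated with natural products, incubated 18 hours at 37 degrees C, then caspase-3/7 activity was read by Caspase-Glo luminescence after 15 min at room temperature.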
Experiment [7] in a line: HPAF-II 12hr Apoptosis Induction qHTS against the NCATS CANVASS Library (AID 1347358). The procedure, abridged: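 Caspase-Glo 3/7 luminescence (DEVD substrate) reports caspase activity in HPAF-II cells after 12 h compound treatment at 37 degrees C. Compounds were tested in an 11-point series. Doxorubicin served as control.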
The nature of experiment [8]: HEK293 24hr Apoptosis Induction qHTS against the NCATS CANVASS Library (AID 1347359). The procedure, abridged: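 HEK293 cells (500/well, DMEM + 10% FBS) were exposed to compounds in an 11-point series for 24 hours at 37 degrees C, then caspase-3/7 activity was read by Caspase-Glo DEVD luciferase luminescence after 15 min.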
Experiment [9] in a line: HPAF-II 18hr Apoptosis Induction qHTS against the NCATS CANVASS Library (AID 1347360). In a few lines: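 HPAF-II cells (500/well, DMEM + 10% FBS) were exposed to compounds for 18 hours at 37 degrees C. Caspase-3/7 activity was then read by Caspase-Glo 3/7 luminescence after 15 min at room temperature.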
The nature of experiment [10]: HEK293 12hr Apoptosis Induction qHTS against the NCATS CANVASS Library (AID 1347361). The procedure, abridged:
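Read-out: Caspase-Glo 3/7 luminescence (DEVD substrate), 15 min RT. Preceded by 12 h compound exposure of HEK293, 500 cells/well, 11-pt qHTS titration; doxorubicin titration as control.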

Experiment [11] concerns the target Luciferin 4-monooxygenase (Photinus pyralis) (UniProt P08659). Put plainly: Firefly luciferase counterscreen qHTS: Assay Interference Panel against the NCATS CANVASS Library (AID 1347363). Also: series mostly up to about 57 µM. In a few lines:
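Purified P. pyralis luciferase was added to compounds (11-point series) preincubated 15 min at room temperature with substrate containing 0.013 mM D-luciferin and 0.013 mM ATP; luminescence was read after 5 min.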

Experiment [12] is described as follows: MCF7 Cancer Cell Toxicity qHTS against the NCATS CANVASS Library (AID 1347369). The procedure, abridged:
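MCF7, 500 cells/well; cpds 11-pt qHTS; 72 hr, 37C/5% CO2; CellTiterGlo ATP luminescence.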

The nature of experiment [13]: qHTS for ATAD5 Antagonist screened against the NCATS CANVASS Library (AID 1347370).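 Also: HEK293T cells carrying an ATAD5 luciferase reporter co-treated with 10 µM 5-fluorouridine; series mostly up to about 46 µM; nearly all actives have a fitted effect of over 65% in size.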 The procedure, abridged: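 HEK293T-ATAD5 luc reporter, 2000 cells/well; 5hr attach; cpd + 10 uM 5-FUrd; 16hr 37C, 5% CO2. Readouts: CellTiter-Fluor fluorescence (1hr), then Amplite luciferase luminescence (30min RT).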
Experiment [14] can be described thus: J3T Cancer Cell Toxicity qHTS against the NCATS CANVASS Library (AID 1347371). The procedure, abridged:
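Dog glioma J3T, 500 cells/well; cpd 11-pt qHTS; 72 hr, 37C/5% CO2; CellTiterGlo ATP luminescence readout.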

Experiment [15] deals with Nuclear receptor subfamily 1 group I member 3 (Homo sapiens) (UniProt Q14994). Put plainly: qHTS for Constitutive Androstane Receptor (CAR) Antagonist screened against the NCATS CANVASS Library (AID 1347372).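 Also: cells stimulated with 50 nM CITCO agonist so inhibition reflects antagonism; luciferase from CYP2B6 promoter reporter driven by hCAR in HepG2 cells; series mostly up to about 46 µM.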 In a few lines:
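Cells were seeded and left 4hr to attach, then received compound at 11 concentrations and 50 nM CITCO. Following 24hr incubation, fluorescence viability and luciferase luminescence were read sequentially.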

The nature of experiment [16]: 10-beta competent E. coli microbial cell viability qHTS against the NCATS CANVASS Library (AID 1347376). Also: series mostly up to about 46 µM. The procedure, abridged: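 Luminescence from BacTiter-Glo ATP detection served as the viability read-out; bacteria (0.2 OD) had been incubated overnight at 37C with pin-transferred compounds at 11 concentrations.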
Experiment [17] is described as follows: qHTS for Inflammasome Signaling Inhibitors: IL-1-beta AlphaLISA screen against the NCATS CANVASS Library (AID 1347379).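 Also: human THP-1 cells primed with LPS then triggered with ATP.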 The procedure, abridged: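 THP-1, 1 hr compound pre-incubation, then LPS 250 ng/mL + ATP 1.25 mM (final); 16 hr total with compound; IL-1B AlphaLISA, ex 680/em 615 nm; 11-point qHTS, up to 57.5 uM final.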
The nature of experiment [18]: Inflammasome Signaling qHTS Counterscreen: IL-1-beta AlphaLISA counterscreen against the NCATS CANVASS Library (AID 1347381).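 Also: cell-free check with purified IL-1β in medium and no THP-1 cells; series mostly up to about 57 µM.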 The procedure, abridged:
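Here, no cellular stimulation occurs; compounds in an 11-point series meet 4 pg purified IL-1-beta directly. Bead-based AlphaLISA detection follows (1 h acceptor/antibody, then 30 min donor, dark, room temperature), with excitation at 680 nm.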

Experiment [19] in a line: Cytotoxicity qHTS for assessment of Hepg2 cells membrane integrity screened against the NCATS CANVASS Library (AID 1347387). The procedure, abridged: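 LDH release read by fluorescence (560 nm ex/590 nm em) after CytoTox-ONE addition and 10 min RT; signal tracks lysed cells. HepG2, 2000 cells/well, plated overnight; compound 5 hr, 37C, 5% CO2, final 0.59 nM - 46 uM, 11 points.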

Experiment [20] in a line: Vero-766 cells viability qHTS against the NCATS CANVASS Library: Counterscreen for Zika virus inhibition assay (AID 1347394). Also: series mostly up to about 46 µM; nearly all actives have a fitted effect of over 60% in size. The procedure, abridged: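 Uninfected Vero 766 (African green monkey) cells, 1000/well, attached overnight, then exposed 72 h at 37C to compounds (11-point qHTS). Viability read by CellTiter-Glo luminescence; media-only wells served as 100% inhibition.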

Unmarked numbers belong to inactive results. Inconclusive results are not listed. Active and inactive are the calls of the source. Calls follow the shape of the dose curve; as a rule, active = well fitted curve in the direction sought with a large enough effect; inconclusive = small, poorly fitted or top-dose-only effect, or another doubt; inactive = no such curve, though single readings can be large; an effect the other way counts as inactive or inconclusive.

Luciferin 4-monooxygenase (Photinus pyralis), sequence (P08659 whole entry, looked up): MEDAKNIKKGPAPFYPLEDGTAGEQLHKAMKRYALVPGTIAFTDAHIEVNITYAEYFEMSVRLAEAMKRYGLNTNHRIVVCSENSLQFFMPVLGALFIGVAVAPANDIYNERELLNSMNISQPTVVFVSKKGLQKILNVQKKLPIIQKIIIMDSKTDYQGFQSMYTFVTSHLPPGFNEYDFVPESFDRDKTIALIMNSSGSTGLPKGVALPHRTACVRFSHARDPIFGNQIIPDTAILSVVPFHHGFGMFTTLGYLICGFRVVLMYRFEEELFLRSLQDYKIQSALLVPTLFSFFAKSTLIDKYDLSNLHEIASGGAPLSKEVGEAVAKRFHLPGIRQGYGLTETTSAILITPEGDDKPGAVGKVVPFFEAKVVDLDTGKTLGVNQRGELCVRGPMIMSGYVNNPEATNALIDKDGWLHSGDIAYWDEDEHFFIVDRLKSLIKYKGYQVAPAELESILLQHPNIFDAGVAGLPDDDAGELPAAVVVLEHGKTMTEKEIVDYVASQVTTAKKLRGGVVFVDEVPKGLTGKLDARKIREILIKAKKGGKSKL
Nuclear receptor subfamily 1 group I member 3 (Homo sapiens), sequence (Q14994 whole entry, looked up): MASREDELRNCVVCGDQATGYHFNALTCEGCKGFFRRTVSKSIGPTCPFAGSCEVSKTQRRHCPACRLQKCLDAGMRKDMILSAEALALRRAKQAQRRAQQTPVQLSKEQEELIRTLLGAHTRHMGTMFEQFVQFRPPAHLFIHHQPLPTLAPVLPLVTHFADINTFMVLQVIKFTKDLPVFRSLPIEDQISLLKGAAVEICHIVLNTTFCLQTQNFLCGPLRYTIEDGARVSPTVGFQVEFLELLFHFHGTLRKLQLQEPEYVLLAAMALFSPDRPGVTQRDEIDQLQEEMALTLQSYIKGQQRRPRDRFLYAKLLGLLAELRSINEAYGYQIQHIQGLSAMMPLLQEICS

For `C1=C2CCCN[C@@H]2[C@@H]2CCN3CCCC[C@@H]3[C@H](C1)C2`, the Potency entry in experiment [1], in [2], in experiment [3], in experiment [4], in experiment [5] and in experiment [6] was “inactive” in each case. Besides, the Potency result in experiment [7], in experiment [8], in [9], in experiment [10], in [11] and in [12] was “inactive” throughout. Also, the Potency entry in experiment [13], in [14], in [15], in experiment [17] and in experiment [20] was “inactive” in each case. Moreover, the outcome in experiment [16], in experiment [18] and in experiment [19] was inactive.

Take `C/C=C/C[C@@H](C)[C@@H](O)[C@H]1C(=O)N[C@@H](CC)C(=O)N(C)CC(=O)N(C)[C@@H](CC(C)C)C(=O)N[C@@H](C(C)C)C(=O)N(C)[C@@H](CC(C)C)C(=O)N[C@@H](C)C(=O)N[C@H](C)C(=O)N(C)[C@@H](CC(C)C)C(=O)N(C)[C@@H](CC(C)C)C(=O)N(C)[C@H](C(C)C)C(=O)N1C`: the Potency result in [1] is “inactive”.

As to `COc1cc(/C=C2/C(=O)N(c3ccc(O)cc3C(=O)O)[C@H](c3ccc(O)c(OC)c3)C2C(=O)Nc2ccc(O)cc2C(=O)O)ccc1O` (stereo partly specified), the Potency in experiment [1] was 6.97 µM (active). Moreover, the Potency result in [2], in experiment [3], in experiment [4], in [5], in experiment [6] and in experiment [7] was “inactive” throughout. Also, the Potency result in experiment [8], in experiment [9], in [10], in experiment [11], in experiment [12] and in [13] was “inactive” throughout. Besides, the Potency entry in [14], in [15], in [17] and in experiment [20] was “inactive” in each case. Besides, the result in experiment [16], in experiment [18] and in [19] was inactive.

As to `Cc1cc(O)cc2oc(C[C@H](C)O)cc(=O)c12`, in [1], the Potency is 44 µM (active). In addition, the Potency entry in experiment [2], in experiment [3], in experiment [4], in experiment [5], in experiment [6] and in [7] was “inactive” in each case. In addition, the Potency entry in [8], in experiment [9], in experiment [10], in experiment [11], in experiment [12] and in experiment [13] was “inactive” each time. Moreover, the Potency result in experiment [14], in experiment [15], in experiment [17] and in [20] was “inactive” each time. For the same molecule, the result in [16], in experiment [18] and in experiment [19] was inactive.

Regarding `C[C@@H](CCC[C@]1(C)C(=O)C=C[C@]23C[C@H]4C[C@H](O[C@@]4(C)C2)C31)C(=O)N[C@@H](CO)C(=O)O` (stereo partly specified), the Potency entry in experiment [1], in experiment [2], in experiment [3], in experiment [4], in [5] and in experiment [6] was “inactive” throughout. Further, the Potency result in experiment [7], in [8], in experiment [9], in experiment [10], in experiment [11] and in experiment [12] was “inactive” each time. Besides, the Potency entry in experiment [13], in experiment [14], in [15], in experiment [17] and in [20] was “inactive” each time. Further, the outcome in experiment [16], in [18] and in experiment [19] was inactive.
